Laboratory results: PubChem BioAssay (NCI)
About 79,000 compounds went through this panel and 15% of them were active in at least one assay; those are over-represented in the sample as a whole. Values without a mark were called inactive. Active and inactive are the calls of the source. No stated cut-off is given here; in the data, active means growth inhibition above about 70%; inactive means the rest.

Assay: NCI Yeast Anticancer Drug Screen. Data for the rad52 strain (AID 147);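 further: 0% = growth of vehicle-treated control cultures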
Details: S. cerevisiae rad52 mutant growth inhibition, stronger effect = higher value
Method: Growth inhibition of yeast strains with defined genetic alterations is measured as a screen for potential anti-cancer activity. Selected strains with alterations in DNA damage repair or cell cycle control were exposed to compounds and growth inhibition was measured relative to vehicle treated controls. The strain used in this assay is rad52

Row | SMILES | growth inhibition (at 1.2 µM) | growth inhibition (at 3.7 µM) | growth inhibition (at 11.0 µM) | growth inhibition (at 33.0 µM) | growth inhibition (at 100.0 µM)
1 | Cc1ccc2[nH]c3c(C)c4cc[n+](C)cc4c(C)c3c2c1 | 25% | 14% | 34% | 89% (active) | 97% (active)
2 | O=[N+]([O-])c1ccc(=S)[nH]c1 | 1% | 0% | -1% | 49% | 93% (active)
3 | COc1ccc(/C=C/C(=O)C(C)(C)Br)cc1 | 45% | 89% (active) | 95% (active) | 97% (active) | 98% (active)
4 | CC(C)=CC(=O)O[C@@H]1CC(C)(C)CC2C3=CCC4[C@]56CC[C@](O)(OC5)C(C)(C)C6CC[C@@]4(C)C3(C)CC[C@]21C(=O)O (stereo not given in full) | 2% | 37% | 80% (active) | 93% (active) | 92% (active)
5 | O=[N+]([O-])CC(SCc1ccccc1)c1ccc2c(c1)OCO2 (stereo not given) | 39% | 34% | 92% (active) | 99% (active) | 97% (active)
6 | O=C1Nc2ccccc2/C1=C/COc1ccccc1 | 1% | 8% | 27% | 90% (active) | 98% (active)
7 | N#C/C(=C\c1cccc(OCc2ccccc2)c1)c1ccc([N+](=O)[O-])cc1 | -24% | -19% | -26% | -28% | -37%
8 | CC(C)NC(=O)OCc1c(COC(=O)NC(C)C)c(-c2ccc(Cl)c(Cl)c2)n2c1CCC2 | -38% | -28% | -19% | 1% | 68%
